From PubChem BioAssay (EPA / NIEHS)
Calls of active or inactive are those of the source. How the source made its calls: active means hit-call score of the fitted dose curve at least 0.9, where 1 is the maximum; inactive means score below 0.9.

The compounds below were run against Signal transducer and activator of transcription 3 (Homo sapiens) (UniProt P40763) (assay: ATG_STAT3_CIS: Attagene CIS-FACTORIAL HepG2 Assay for human Signal Transducer and Activator of Transcription 3 (STAT3) (AID 2282963)). Conditions: HepG2, Attagene cis-factorial STAT3 reporter transcription; actives raise or lower the signal.
Chain of Signal transducer and activator of transcription 3 (Homo sapiens) (P40763 whole entry, looked up, the tested form may be a part): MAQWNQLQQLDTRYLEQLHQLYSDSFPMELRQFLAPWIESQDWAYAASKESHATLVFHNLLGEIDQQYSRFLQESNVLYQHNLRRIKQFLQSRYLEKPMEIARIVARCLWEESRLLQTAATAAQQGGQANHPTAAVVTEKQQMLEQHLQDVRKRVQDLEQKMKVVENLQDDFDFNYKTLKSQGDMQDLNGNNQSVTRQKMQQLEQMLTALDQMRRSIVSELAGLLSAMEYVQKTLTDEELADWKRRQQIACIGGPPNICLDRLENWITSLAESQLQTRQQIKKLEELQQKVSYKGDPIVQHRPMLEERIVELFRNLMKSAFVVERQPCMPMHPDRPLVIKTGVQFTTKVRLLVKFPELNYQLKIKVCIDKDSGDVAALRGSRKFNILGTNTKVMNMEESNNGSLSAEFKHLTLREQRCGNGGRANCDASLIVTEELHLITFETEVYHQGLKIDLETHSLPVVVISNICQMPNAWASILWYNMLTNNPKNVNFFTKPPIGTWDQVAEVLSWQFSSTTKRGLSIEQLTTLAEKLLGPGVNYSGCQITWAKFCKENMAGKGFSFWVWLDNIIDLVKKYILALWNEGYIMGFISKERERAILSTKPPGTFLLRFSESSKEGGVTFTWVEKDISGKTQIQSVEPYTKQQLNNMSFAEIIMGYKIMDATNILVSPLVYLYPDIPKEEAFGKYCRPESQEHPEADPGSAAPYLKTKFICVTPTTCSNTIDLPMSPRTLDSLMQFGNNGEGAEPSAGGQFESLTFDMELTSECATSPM
Procedure, shortened: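 Readout: fluorescent reporter mRNA fragments resolved by capillary electrophoresis. Setup: HepG2 transfected with MRTUs reporting endogenous transcription-factor activity, dosed 24 h. Gain or loss of signal fitted bidirectionally against DMSO control.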

outcome, inactive:
C[Si](C)(C)O[Si](C)(C)C
CCCN(CCC)S(=O)(=O)c1ccc(C(=O)O)cc1
C=C1CC[C@H](O)C/C1=C/C=C1\CCC[C@]2(C)[C@@H]([C@H](C)/C=C/[C@H](C)C(C)C)CC[C@@H]12
CCC(C)S (centres undefined)
CCCCCCC(CO)CCCC (centres undefined)
CCN(CC)C(=O)N(CC)CC
COC(=O)c1ccc([N+](=O)[O-])cc1
c1ccc2[nH]cnc2c1
COC(=O)C=C(C)CCC=C(C)C
CC(C)(N=C=O)c1cccc(C(C)(C)N=C=O)c1
N#Cc1ccc(CC(=O)c2cccc(C(F)(F)F)c2)cc1
O=[N+]([O-])c1cccc(Cl)c1
CCCCC1(COC(=O)CCC(=O)O)C(=O)N(c2ccccc2)N(c2ccccc2)C1=O
Nc1ccc2cc(S(=O)(=O)O)cc(O)c2c1N=Nc1ccccc1C(F)(F)F
NC1CCCCC1N (centres undefined)
CCC1(C)NC(=O)NC1=O (centres undefined)
CC1C2CC(CC2C2CCCC(O)C2)C1(C)C (centres undefined)
CCCC(O)C(O)CO (centres undefined)
CC(C)CC(C)CC(O)CC(C)C (centres undefined)
CCOC(=O)C(C#N)=C(c1ccccc1)c1ccccc1
Cc1ccc(S(N)(=O)=O)cc1
CC1(C)O[C@@H]2C[C@H]3[C@@H]4CCC5=CC(=O)C=C[C@]5(C)[C@@]4(F)[C@@H](O)C[C@]3(C)[C@]2(C(=O)CO)O1
CC(C)(CO)[C@@H](O)C(=O)NCCC(=O)O
Cc1c(Cl)cccc1[N+](=O)[O-]
CC1(C)COCN1
CCCOC(=O)c1c(Cl)c(Cl)c(Cl)c(Cl)c1C(=O)OCCC
CC(C)Nc1nc(N)nc(Cl)n1
OCCCCC(O)CO (centres undefined)
Cc1cc(=O)oc2cc(N(C)C)ccc12
CS(=O)(=O)OCCCCOS(C)(=O)=O
CCOC(=O)C1OC1c1ccccc1 (centres undefined)
CCOc1ccc(N=Nc2ccc(C=Cc3ccc(N=Nc4ccc(OCC)cc4)cc3S(=O)(=O)O)c(S(=O)(=O)O)c2)cc1
CN(C)c1cccc(O)c1
O=C(O)CCCCCCCCCCCC(=O)O
N[C@@H](Cc1cc(I)c(Oc2cc(I)c(O)c(I)c2)c(I)c1)C(=O)O
O=C(c1ccccc1)C(O)c1ccccc1 (centres undefined)
C[Si]1(C)O[Si](C)(C)O[Si](C)(C)O1
COc1cc(Cl)c(OC)cc1N
C=CCCC(=O)/C=C/C1C(C)=CCCC1(C)C (centres undefined)
